Assay results: the supplement of paper PMC6555819

Test system: VDR:RXRa (NR concentration 270 nM, RXRa partner concentration 90 nM)
Experiment: PBM binding z-score (relative to random genomic background probes); higher = stronger binding; sequences stand for … in GC…GCGATTGACAGCGTAGAATGAAGG
Experimental: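 Protein-binding microarray (Agilent 4x180K custom design, double-stranded 60-nt probes: 5' GC cap, 34-nt variable region, 24-nt constant primer region; full probe sequence given). Purified or IVT nuclear receptor:RXRα heterodimers (3:1 NR:RXRα, mostly 270:90 nM) or homodimers were incubated for 1 h in PBS with 2% milk and no ligand, then detected with Alexa488 antibodies. Fluorescence from o1-orientation probes (~5 replicates averaged) was converted to z-scores against 500 random hg19 background probes. Variable regions are seed direct-repeat (DR0–DR5) sites, all their single-nucleotide variants and half-site ablations.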

In order of falling PBM binding z-score:
1. CAGACTAGGTCAAGGTCAAAGTCGGTTTGTGCCA  5.15
2. CCTACTAGGCCAAAGGTCATTGATTCCAATGCTC  5.12
3. AATGCAGGGTCATCGTAGGCCAGAGTACGCACAG  5.1
4. TGTTAAAGTTCAAAGGTAACGTAAGTATCCACAC  4.87
5. TATACAGGGTCAAAGGCCAGAGTCCGAATGTCGA  4.8
6. CGTCAAAGTTCAACTAAGGTAACGTAGAGCACGC  4.59
7. ATACAAAGGTGATCGTGAGGTCGTTGATACTAAC  4.59
8. GGTACAGGGTCAAGGCCAGAGTACGCGTATTGAT  4.52
9. CAAACAGGGTCAGCTAGGCCAGAGTAGGGACGGC  4.09
10. AGTCAAAGTTCACTAGGTAACGTATGATTCAGCT  3.93
11. CGTCCAATGTCAAAGGTCAGTGAAGAGATGACGG  3.72
12. CCTAGTTGGTGAAGGTCACACACGCTATAGGTAC  3.4
13. CCTACGGGGCCATCAGGTCATTGATATCAACGTT  3.06
14. CGTCCAAGGTCAGCAGGCCAGTGAAAGCGACGTG  2.58
15. TAGAGTAGGTTAGTCGGGGCATTCAGCCAACATA  2.52
16. TTACCAAGGTGAAAGGTCGATGATGCACGCCTTG  2.23
17. TCTAGCAGGCCAGAAGGTCACTCAAGAGGTACGG  2.16
18. GCTGCTAGGTCAACTGATGGTCAGGTAAAGCTCG  1.69
19. AAAATGAGGTTATACGTAGATCAGGGAAGAAAGT  1.65
20. ATCTCTCGGTAACAAGTTCAGTGAAAGAGAGGAC  1.62
21. TTTCCAAGGTGAAGGTCGTTGATCCCTCTGTAGA  1.45
22. CAGCCTAGGTCAAGGCCAGTATAGGAGGAACGTT  1.3
23. TCTGCTAGGTCAACGATGGACAGCTAATCTGCTA  1.21
24. CGAACTAGGTCAAGGACAGTGAGTCTCCGCACGC  1.16
25. TCTATTAGTTGAAGGGCAACCAACGAGTCCGTTT  1.11
26. TCTATTAGTTGAAGGGCAGCCGACGAGTCCGTTT  0.97
27. GGAAGGAGGGCAAGTTGATAGCAGAGTTTGATGG  0.934
28. CGAATTAGGTCAGAACAGGACAGTGAAGGATGAT  0.932
29. TCTAATAGTTGAAGGGCAACCGACGAGTCCGTTT  0.759
30. TCTTGTAGATCACGCAGGTTAAGAAAGCCTGAGT  0.662
31. TCAGACAGGTGCAGGTAACTCAGGTACGCAGTCG  0.362
32. CCGTCTGGGGCATAAGGTTACCATAAGCCAGCCC  0.256
33. TATACAGGGACAAAGGCCAGAGTACGAATGTCGA  0.123
34. TCGAGTAGGTTACCCATGGGGCATTCAGCTTTCT  -0.0423
35. CGAACGAGGGCAGGAGTTGATAGCAAATGCCGAT  -0.167
36. TGAATGAGATTAAAGATCAGGGAACGTGGCGTCG  -0.176
37. TCGAGTCGGTTACCAATGGGGCATTCAGCTTTCT  -0.384
38. ACAGACACGTGAGTGAAGGTAACTCAGCTGGACG  -0.481
39. TGAATGCGGTTAAAGATCAGGGAACGTGGCGTCG  -0.54
40. GCAGACACGTGAAACGCAGGTAACTCAGGGTGGC  -0.854
